Experimental data: PubChem BioAssay AID1159580 (chemical genetic matrix, 2015)
Out of some 5,500 compounds screened, about 2,000 (36%) were called active. Inconclusive results (about 18%) are left out. Cut-off read from the data, not from the text of the source: active = normalized growth mostly below about 0.91 (no sharp cut-off); inconclusive = no clear call, values can overlap the other calls; inactive = mostly above about 0.92. This is one part of the list.

Assay: chemical genetic growth profiling, strain panel (AID 1159580);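 note: tested at 20 µM; growth read once vehicle control cultures reached saturation at 30 °C; 1 = growth at the plate median or of vehicle wells; lower values mean less growth of the strain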
Conditions: S. cerevisiae deletion strains, growth OD

Measured: normalized growth

O=C(O)CC[C@@H](NC(=O)c1ccccc1C(=O)O)C(=O)O
inactive: locus YAL013W, strain DEP1, active compounds read low 1.02 | locus YAL040C, strain CLN3, active compounds read low 0.995 | locus YCL061C, strain MRC1 (second series), active compounds read low 1.01 | locus YDR363W, strain ESC2, active compounds read low 1.01 | locus YER002W, strain NOP16, active compounds read low 1.03 | locus YGR229C, strain SMI1, active compounds read low 1.03 | locus YJR075W, strain HOC1, active compounds read low 1.01 | locus YMR307W, strain GAS1, active compounds read low 1 | locus YNL175C, strain NOP13, active compounds read low 1 | locus YNL197C, strain WHI3, active compounds read low 1.01 | locus YNL224C, strain SQS1, active compounds read low 1.01 | locus YNL322C, strain KRE1, active compounds read low 1 | locus YOR083W, strain WHI5 (second series), active compounds read low 1.02 | locus YPL241C, strain CIN2, active compounds read low 1.01
